E coli Lon inh: inhibits E. coli Lon protease; inhibition, % at 7.94 µM; purified E. coli Lon protease, fluorescence polarization; P0A9M0; hit rate 0.42% among 360,000; in the data active = inhibition above about 13%, passing the limit was not always enough
Keap1 Nrf2 FP: disrupts human Keap1 binding to Nrf2 peptide. Q14145. Keap1 Kelch-Nrf2 peptide fluorescence polarization, 1536-well. inhibition, % at 9.4 µM. hit rate 0.15% among 340,000; in the data active = inhibition above about 12%;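 also: human Keap1 Kelch domain with fluorescein labeled Nrf2 9mer peptide probe; higher means more block of Keap1 binding to Nrf2 peptide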
LANA DNA inh: KSHV C-LANA DNA binding inhibition; inhibition, % at 9 µM; hit rate 0.078% among 340,000; MBP-C-LANA/FAM-LBS DNA binding, fluorescence polarization; AID 504423;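 active = highest replicate inhibition at or above 60% at 9 µM, even if other replicates fall short; inactive = all replicates below 60% inhibition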
LANA-H2B inh: blocks KSHV LANA binding to histone H2A/H2B; hit rate 0.6% among 320,000; cell-free LANA-H2A/H2B peptide, fluorescence polarization; inhibition, % (test concentration not listed); Q9QR71; in the data active = inhibition mostly above about 10%, no sharp cut-off; inactive = mostly below about 6.7%
Target sequence (Q9QR71 whole entry, looked up): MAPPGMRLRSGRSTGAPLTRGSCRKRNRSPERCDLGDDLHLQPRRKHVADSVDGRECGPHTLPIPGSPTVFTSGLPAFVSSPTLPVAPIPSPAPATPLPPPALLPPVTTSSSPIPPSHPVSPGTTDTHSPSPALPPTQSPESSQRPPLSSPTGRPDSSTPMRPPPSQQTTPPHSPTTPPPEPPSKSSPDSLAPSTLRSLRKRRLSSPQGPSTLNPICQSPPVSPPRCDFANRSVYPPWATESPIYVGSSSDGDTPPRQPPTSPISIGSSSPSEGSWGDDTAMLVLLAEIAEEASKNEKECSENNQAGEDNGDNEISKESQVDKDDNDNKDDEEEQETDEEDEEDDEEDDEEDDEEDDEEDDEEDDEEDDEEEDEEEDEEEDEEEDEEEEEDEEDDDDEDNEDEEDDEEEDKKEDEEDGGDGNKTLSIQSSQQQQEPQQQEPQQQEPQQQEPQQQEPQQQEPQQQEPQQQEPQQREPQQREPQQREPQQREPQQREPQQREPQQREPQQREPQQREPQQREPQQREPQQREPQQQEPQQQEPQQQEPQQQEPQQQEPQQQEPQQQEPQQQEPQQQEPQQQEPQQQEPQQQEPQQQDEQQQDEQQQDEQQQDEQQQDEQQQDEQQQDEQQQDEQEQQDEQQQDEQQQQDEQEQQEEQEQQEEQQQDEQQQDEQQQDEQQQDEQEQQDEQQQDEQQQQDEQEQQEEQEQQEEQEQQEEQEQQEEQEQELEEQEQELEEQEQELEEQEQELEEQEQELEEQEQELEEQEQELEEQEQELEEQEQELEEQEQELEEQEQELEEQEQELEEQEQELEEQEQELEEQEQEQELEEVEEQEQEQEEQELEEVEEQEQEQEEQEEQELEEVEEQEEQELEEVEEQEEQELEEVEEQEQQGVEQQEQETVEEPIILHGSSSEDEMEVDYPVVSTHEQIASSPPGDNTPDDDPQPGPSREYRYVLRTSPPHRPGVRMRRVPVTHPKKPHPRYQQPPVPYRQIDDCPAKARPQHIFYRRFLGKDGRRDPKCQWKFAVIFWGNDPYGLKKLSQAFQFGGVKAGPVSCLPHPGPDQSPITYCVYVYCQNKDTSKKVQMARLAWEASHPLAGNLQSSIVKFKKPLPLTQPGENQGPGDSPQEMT
GLD-1 TGE inh: GLD-1-TGE RNA interaction inhibition (C. elegans); Q17339; inhibition, % at 5.96 µM; purified GLD-1 + fluorescein TGE RNA, fluorescence polarization; hit rate 0.44% among 320,000;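 active = percent inhibition above a per-plate cutoff, the plate mean of test compounds plus 3 SD, cut at about 30% in these data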
EBV gp42 inh: blocks Epstein-Barr virus glycoprotein 42 binding; Q1HVG2; inhibition, % (tested at 21.74 µM); Fluorescence polarization binding assay, mP read-out; AID 1085; hit rate 0.42% among 220,000; in the data active = inhibition above about 50%
eLon confirm: E. coli Lon inhibition confirmation; purified E. coli Lon, fluorescence polarization; inhibition, % at 7.94 µM; AID 602230; hit rate 31% among 1,400; shares compounds with E coli Lon inh; in the data active = inhibition above about 16%
Numbers stand for hits; - = inactive; . = no result given; + = active, no number. This is a sample that favours compounds with a hit; in the whole collection about 1.5% have one here.

SMILES | E coli Lon inh | Keap1 Nrf2 FP | LANA DNA inh | LANA-H2B inh | GLD-1 TGE inh | EBV gp42 inh | eLon confirm
Cn1nc([N+](=O)[O-])c(C(C#N)c2ccccn2)c(Cl)c1=O (stereo unspecified) | 16.7 | - | - | - | - | - | -
CC1=NN(C(N)=S)C(=O)C1N=Nc1ccccc1O (stereo unspecified) | 18.5 | - | - | - | - | . | 26.2
COc1ccc(CC(=O)N2CCc3ccccc3C2)cc1 | - | - | - | - | . | . | .
CCOC(=O)[C@]12CCC=C1N(Cc1ccc3c(c1)OCO3)C(=O)[C@H](CC(=O)NCCC(C)C)C2 | - | . | . | . | . | . | .
O=C(CN1C(=O)COc2ccc(S(=O)(=O)N3CCCC3)cc21)NC1CCCCCCC1 | . | . | . | - | - | - | .
CCCN(CC(=O)Nc1ccccc1C)C(=O)Cc1c[nH]c2ccccc12 | - | - | - | . | . | . | .
CC(=O)N[C@@H](Cc1c[nH]c2ccccc12)C(=O)NC1CCCc2ccccc21 (stereo partly specified) | - | - | - | - | - | . | .
COc1ccc(C(CC(=O)N2CCCCC2)c2c(OC)cc(OC)c3c(-c4ccccc4)cc(=O)oc23)cc1 (stereo unspecified) | - | - | - | - | - | - | .
CN(C)S(=O)(=O)c1ccc(C(=O)NCc2cccs2)cc1 | - | - | - | - | - | - | .
CCC(=O)N1CCCC(C)(C(=O)Nc2ccc3oc(CC)nc3c2)C1 (stereo unspecified) | - | . | . | . | . | . | .
CC(c1ccccc1)n1c(CCCO)nc2ccccc21 (stereo unspecified) | - | - | - | - | . | . | .
Cc1nc(C(F)(F)F)ccc1C(=O)N1CCCC(C(=O)O)CC1 (stereo unspecified) | - | . | . | . | . | . | .
CCc1ccc(-c2cc3c(=O)n(CC(=O)NCCCN4CCN(CC)CC4)nc(C)n3n2)cc1 | - | - | - | - | - | . | .
COC(=O)C1=C(C)NC(C)=C(C(=O)OCC2CCCO2)C1c1cccc(Cl)c1 (stereo unspecified) | 21.8 | - | - | - | - | . | -
COc1ccccc1N1CCN(C(=O)c2c(-c3c(F)cccc3Cl)noc2C)CC1 | 21.2 | - | - | . | . | . | -
O=C(COC(=O)c1ccc(NS(=O)(=O)c2cccs2)cc1)Nc1nc2c(F)c(F)c(F)cc2s1 | 21.5 | - | - | . | . | - | -
CN=c1scc(-c2cccs2)n1/N=C/c1ccc(O)c(O)c1O | 28 | - | - | - | - | - | -
Cn1c(=O)c(=O)n(C)c2cc(S(=O)(=O)N3CCCCCC3)ccc21 | - | - | - | - | - | - | .
O=C(CSc1nc(-c2ccccc2)nc2ccccc12)Nc1cccc(C(=O)O)c1 | - | - | - | - | - | - | .
O=C(CCN1C(=O)C2C3C=CC(C3)C2C1=O)NC1CCCCC1 (stereo unspecified) | 20 | - | - | - | - | . | -
COC(=O)[C@@H]1C[C@H]2CC[C@H](O)C[C@H]2N1Cc1ccccc1OS(=O)(=O)c1ccc(C)cc1 | - | - | - | - | - | - | .
C/C(=N\Nc1ccc(Cl)c(C(=O)O)c1)c1cccs1 | - | - | - | - | - | - | .
COc1cc(OC)cc(C(=O)N[C@H](C(=O)OCn2nnc3ccccc3c2=O)C(C)C)c1 | 15.8 | - | - | - | - | - | -
O=C(N/N=C/c1cc2c3c(c1O)CCCN3CCC2)c1ccccc1O | 67.2 | - | - | . | . | - | 103.5
CCOC(=O)c1[nH]c(C)c(C)c1C | 51.0 | - | - | - | - | - | -
SMILES | E coli Lon inh | Keap1 Nrf2 FP | LANA DNA inh | LANA-H2B inh | GLD-1 TGE inh | EBV gp42 inh | eLon confirm
CN1CCN(c2nc3ccccc3nc2C(C#N)S(=O)(=O)c2ccccc2)CC1 (stereo unspecified) | . | . | . | - | - | - | .
COc1ccc(CN(C)C(=O)[C@H]2O[C@@H](n3ccc(N)nc3=O)[C@H](O)[C@@H]2O)cc1OC | - | . | . | . | . | . | .
COc1ccc(C(=O)N2CCNC(=O)C2CC(=O)Nc2cc(Cl)ccc2OC)cc1 (stereo unspecified) | - | - | - | - | - | . | .
COCCCn1c(=NC(=O)c2ccncc2)c(C#N)cc2c(=O)n3cccc(C)c3nc21 | 38 | - | - | - | - | - | 22
CCOC(=O)c1ccc(NC(=O)CN2C(=O)NC3(CCCCCC3)C2=O)cc1 | - | . | . | - | - | - | .
Cc1cc(C(C)(C)C)oc1C(=O)N(CC(=O)NC1CCCC1)Cc1ccccc1Cl | 133.2 | - | - | - | - | - | -
CC(=O)Nc1ccc2c(O)cc(S(=O)(=O)O)cc2c1 | - | - | - | . | . | . | .
CC(OC(=O)Cn1cnc2c1c(=O)n(C)c(=O)n2C)C(=O)Nc1ccc(Cl)cc1 (stereo unspecified) | 26.5 | - | - | - | - | . | -
CCCCNC(=O)c1c(N)[nH]c(C(=O)c2ccccc2)c1-c1ccccn1 | - | . | . | . | . | . | .
N#CCC(=O)N/N=C/c1ccc(OC2CSC2)cc1 | 25 | - | - | - | - | - | -
CCC(=O)Nc1nnc(C(C)(C)C)s1 | 18 | - | - | - | - | - | -
O=C(Nc1ccc(NC(=O)C2CCCN2C(=O)OCc2ccccc2)cc1)c1ccco1 (stereo unspecified) | - | - | - | - | - | - | .
O=C1C=C(NNC(=O)c2cccnc2)CC(c2ccco2)C1 (stereo unspecified) | 46 | - | - | - | 120 | - | -
CC(=O)N1CCc2c(sc(NC(=O)c3ccc(S(=O)(=O)N(C)CC4CCCO4)cc3)c2C(N)=O)C1 (stereo unspecified) | - | . | . | . | . | . | .
CC1(C)Cc2ccccc2C(NNC(=O)c2cccnc2)=N1 | - | - | - | - | - | - | .
CC1=NN(C(N)=S)C(=O)C1N=Nc1ccccc1C (stereo unspecified) | - | - | - | - | - | - | .
COc1ccc(NC(=S)NCCCN2CCN(C3CCCCC3)CC2)cc1 | - | - | - | - | - | - | .
COc1cccc2c1C(=O)c1c(O)c3c(c(O)c1C2=O)CC(O)(C(C)=O)CC3OC1CC(O)C(O)C(C)O1 (stereo unspecified) | + | 19.6 | 110.5 | . | . | . | +
C=CCn1c(Sc2nc(C)cs2)nc2c1c(=O)[nH]c(=O)n2C | 22.2 | - | - | - | - | - | -
CC(C)(C)c1cc[n+](-c2[nH]c(=O)sc2/C=N/NC(=O)c2ccccc2[O-])cc1 | 43.3 | - | - | - | 70.2 | . | 35.8
CCC1(O)C(=O)OCc2c1cc1n(c2=O)Cc2cc3cc(O)ccc3nc2-1 (stereo unspecified) | + | - | - | . | . | . | +
COc1ccc2occ(C(=O)c3coc4ccc(O)c(CN(C)C)c34)c2c1 | - | - | - | - | - | - | .
O=C(CCS(=O)(=O)Cc1ccccc1F)N1CCc2ccccc2C1 | 17.9 | - | - | - | - | - | -
Nc1nc(N=Nc2ccc(O)cc2)cc(=O)[nH]1 | 67 | . | . | . | . | . | 35
CC(=O)Nc1ccc(Nc2c3c4c(cccc4n(C)c2=O)C(=O)c2ccccc2-3)cc1 | 148 | - | - | - | 169 | 141 | 178
Cn1c2ccccc2c2cc(/C=N/NC(=O)c3ccc(N)cc3)ccc21 | 20 | - | - | - | - | . | -
COc1ccc(N(C)C(=O)CN(C)S(=O)(=O)c2ccc3c(c2)c(=O)n(C)c(=O)n3C)c(OC)c1 | - | - | - | - | - | . | .
